Assay results as given in PubChem BioAssay (Tox21).
Records with an inconclusive call do not appear. A call without a number means that no potency is given here. Activity calls are given as the source filed them. Calls come from the whole dose curve; as a rule, active = well fitted curve in the direction sought with a large enough effect in the repeat runs; inconclusive = weak or mixed curves; inactive = no such curve, though single readings can be large; an effect the other way counts as inactive or inconclusive.

Tested on: not listed separately
Experiment: qHTS assay to identify small molecule antagonists of the androgen receptor (AR) signaling pathway using the MDA cell line in the presence of 0.5 nM R1881 - cell viability counter screen (AID 1259242); note: nearly all actives have a fitted effect of over 45% in size
Settings: MDA-kb2 viability, CellTiter-Fluor protease fluorescence, 16 h; series mostly up to 92.4 µM
Summary of the method: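 Counter screen for cytotoxicity run in the same wells as the AR antagonist reporter screen: MDA-kb2 cells were treated 16 hr with test compounds and 0.5 nM R1881, then live-cell protease activity was measured by fluorescence.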

SMILES	Potency
ClCCOCCOCCCl	inactive
O=C1CCC(=O)O1	inactive
C=C1[C@H]2CC[C@@H]3[C@H]2C(C)(C)CCC[C@]13C	inactive
COC(C)OC	inactive
Cc1oc(-c2ccccc2)nc1CCOc1cccc2c1ccn2CCC(=O)O	inactive
C[N+](C)(C)CCOC(=O)CCC(=O)OCC[N+](C)(C)C	inactive
CCCC(=O)Nc1ccc(O)c(C(C)=O)c1	inactive
CCCCc1nc2cccnc2n1Cc1ccc(-c2ccccc2-c2nnn[nH]2)cc1	inactive
CC1=CC=C(C(C)C)CC1	inactive
C=CCOc1ccccc1OCC(O)CNC(C)C (stereo not drawn)	inactive
c1cc(CCCc2ccncc2)ccn1	inactive
Cc1cc(C(=O)O)ccc1[N+](=O)[O-]	inactive
CN(C)c1ccc(CCO)cc1	inactive

Target: Estrogen receptor (Homo sapiens) (UniProt P03372)
Sequence (P03372 whole entry, looked up): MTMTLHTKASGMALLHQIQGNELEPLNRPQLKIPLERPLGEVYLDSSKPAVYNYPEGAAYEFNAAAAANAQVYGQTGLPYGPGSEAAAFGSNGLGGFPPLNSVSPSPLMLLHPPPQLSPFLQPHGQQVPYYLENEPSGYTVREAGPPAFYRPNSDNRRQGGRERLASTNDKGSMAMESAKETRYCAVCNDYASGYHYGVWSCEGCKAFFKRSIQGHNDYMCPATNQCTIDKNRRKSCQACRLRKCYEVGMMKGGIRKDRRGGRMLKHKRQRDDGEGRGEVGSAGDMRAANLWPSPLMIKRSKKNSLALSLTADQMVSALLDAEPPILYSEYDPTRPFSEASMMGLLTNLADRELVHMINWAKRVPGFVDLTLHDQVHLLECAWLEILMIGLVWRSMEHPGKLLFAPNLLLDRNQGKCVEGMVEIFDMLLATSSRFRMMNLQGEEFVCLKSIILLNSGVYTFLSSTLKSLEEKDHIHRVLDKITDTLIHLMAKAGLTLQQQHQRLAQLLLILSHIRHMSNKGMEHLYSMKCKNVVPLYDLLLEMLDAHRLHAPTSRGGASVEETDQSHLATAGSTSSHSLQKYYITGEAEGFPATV
Experiment: qHTS assay to identify small molecule antagonists of the estrogen receptor alpha (ER-alpha) signaling pathway using the BG1 cell line in the presence of 0.1 nM 17-beta-estradiol (AID 1259244); note: nearly all actives have a fitted effect of over 50% in size
Settings: VM7Luc4E2 (BG1) ERE-luciferase, antagonist mode, 0.1 nM E2, 22 h; series mostly up to 42.5 µM
Summary of the method: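 Cells: VM7Luc4E2, endogenous ER-alpha, 4x ERE-luc stable. Pre-culture 5 d, phenol red-free, charcoal-stripped FBS. Plated 24 h, compound + E2 0.1 nM final, 22 h 37C/5% CO2. Readout ONE-Glo luminescence.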

SMILES	Potency	activity change, negative = inhibition
CC1OC(=O)C(C)OC1=O (stereo not drawn)	inactive	
CC(C)Cc1ccc(C(C)C(=O)OCc2ccccn2)cc1 (stereo not drawn)	inactive	
CCOc1ccc(O)cc1	inactive	
CN1C[C@H]2c3ccccc3Oc3ccc(Cl)cc3[C@@H]2C1	inactive	
CC(=O)c1cccc([N+](=O)[O-])c1	inactive	
CC1CCC(=O)C1=O (stereo not drawn)	inactive	
O=C(O)c1ccco1	inactive	
CN1Cc2cc(C(=O)N3CCC(C4CCNCC4)CC3)ccc2NC(CC(=O)O)C1=O (stereo not drawn)	inactive	
CCOc1ccc(N)c([N+](=O)[O-])c1	inactive	
Nc1ccc([N+](=O)[O-])c(C(F)(F)F)c1	inactive	
CCCCCCCCCCO[C@@H]1O[C@H](CO)[C@@H](O)[C@H](O)[C@H]1O	inactive	
O=P(O)(OCc1ccccc1)OCc1ccccc1	inactive	
C=CC1CC2C=CC1C2 (stereo not drawn)	inactive	
Brc1c2ccccc2c(Br)c2ccccc12		0.899% [at 8.39 µM] (inactive)
Brc1c2ccccc2cc2ccccc12	inactive	
O=C(OCCc1ccccc1)c1ccccc1	inactive	
CCC(CC)Nc1ccc(C)c(C)c1	inactive	
COc1ccc(C(=O)c2ccc(OC)cc2O)c(O)c1	inactive	

SMILES	Potency	activity change, negative = inhibition
c1ccc(C(O[C@H]2CCCN(CCc3ccc4c(c3)OCO4)C2)c2ccccc2)cc1	inactive	
C[C@@H]1C[C@H]2[C@@H]3CCC4=CC(=O)C=C[C@]4(C)[C@@]3(F)[C@@H](O)C[C@]2(C)[C@@]1(O)C(=O)COC(=O)c1ccncc1	inactive	
CCCCCCCCCOS(=O)(=O)O	inactive	
C/C=C(/C(=C/C)c1ccc(OC(C)=O)cc1)c1ccc(OC(C)=O)cc1	inactive	
ClCCOCCOCCCl	inactive	
O=C1CCC(=O)O1	inactive	
C=C1[C@H]2CC[C@@H]3[C@H]2C(C)(C)CCC[C@]13C	inactive	
COC(C)OC	inactive	
Cc1oc(-c2ccccc2)nc1CCOc1cccc2c1ccn2CCC(=O)O	inactive	
C[N+](C)(C)CCOC(=O)CCC(=O)OCC[N+](C)(C)C	inactive	
CCCC(=O)Nc1ccc(O)c(C(C)=O)c1	inactive	
CCCCc1nc2cccnc2n1Cc1ccc(-c2ccccc2-c2nnn[nH]2)cc1	inactive	
CC1=CC=C(C(C)C)CC1	inactive	
C=CCOc1ccccc1OCC(O)CNC(C)C (stereo not drawn)	inactive	
c1cc(CCCc2ccncc2)ccn1	inactive	
Cc1cc(C(=O)O)ccc1[N+](=O)[O-]	inactive	
CN(C)c1ccc(CCO)cc1	inactive	
